Measurements as given in PubChem BioAssay (NCATS).
Values joined by “and” are separate entries in the source; they are usually repeats but may differ in a detail not shown here. Equal values may be shown once. Records with an inconclusive call do not appear. Active and inactive are the calls of the source. Calls come from the whole dose curve; as a rule, active = well fitted inhibition curve with a large enough effect; inconclusive = small, poorly fitted or top-dose-only effect; inactive = flat fitted curve, though single readings scatter.

Each compound was assayed on MCC-26 (assay: qHTS assay to identify novel small-molecules to repurpose for Merkel cell carcinoma treatment (AID 1296009; note: nearly all actives have a fitted effect of over 60% in size)). Conditions: MCC and control cell lines, CellTiter-Glo viability, 72 h; series mostly up to 46 µM; activity change, negative = cytotoxicity: at the top concentration.
From the text: MCC is a rare and aggressive neuroendocrine skin cancer with limited treatment options. Approximately 80% of MCCs have the Merkel cell polyomavirus (MCPyV) DNA integrated into the host genome (virus-positive: VP-MCC) and viral oncogenes drive oncogenesis. The remaining MCCs are virus-negative (VN-MCC) and are caused by UV mutagenesis. To identify novel treatments for VP-MCC and/or VN-MCC we screened three VP-MCC cell lines (WAGA, MKL-1, MKL-2), three VN-MCC cell lines (MCC-13, MCC-26, UISO), and four immortalized, non-transformed control cell lines (HaCaT, HEK293T, CRL7250, NIH-3T3) against ~2,400 compounds in the NCGC Pharmaceutical Collection (NPC) and ~1,900 compounds in the Mechanism Interrogation PlatE (MiPE). Using cell viability as a readout (CellTiter-Glo assay) we found both overlapping and distinct drugs that can be repurposed for the treatment of VP-MCC and VN-MCC.
A high-throughput screen was conducted in 1536-well white flat bottom plates (Corning) on a Kalypsys robotic system. Cell lines WAGA, MKL-1, MKL-2, MCC-13, MCC-26, UISO, HaCaT, HEK293T, CRL7250, and NIH-3T3 were screened against 2 small molecule annotated drug libraries NPC and MIPE in dose response (8 and 11 pt. respectively) measuring cell viability after 72 hours of incubation. […] A 1,536 pintool (Kalypsys) was used to transfer 23 nL of compound in DMSO to the 1,536-well assay plates. After 72 hr incubation at 37 degree celsius, 2.5 uL of CellTiter-Glo (Promega) was dispensed into each well using a BiorapTR. Plates were incubated at room temperature for 10 min, transferred to a ViewLux (PerkinElmer) and the luminescence was recorded using an exposure time of 2 seconds. Relative luminescence units (RLUs) were normalized to in-plate controls (no cells as a positive (cytotoxicity) control, DMSO as negative control) and the normalized data was processed using NCATS in-house software.
% is set by controls: 0 for no effect and ±100 for the full control effect; potency is the fitted concentration of half-maximal effect.

Q: With `NCCCCNCCCN` as the compound, how does the “activity change, negative = cytotoxicity” value read?
A: Its value is 11.8% (inactive).

Q: `CCCCCCCCCCCCCCCCCCCCCCO` was tested. Which “activity change, negative = cytotoxicity” value did it give?
A: Its value is 0.531% (inactive).

Q: Which “activity change, negative = cytotoxicity” value does the source give for `CCCCCCCCOc1ccccc1C(=O)Nc1ccc(C(=O)OCC[N+](C)(CC)CC)cc1` here?
A: Its value is -20.5% (inactive).

Q: For `CC1(C)C(=O)N(CCN2CCC(C(=O)c3ccc(F)cc3)CC2)c2ccccc21`, which “activity change, negative = cytotoxicity” value is on record?
A: Its value is -3.48% (inactive).

Q: `COCCCOc1ccnc(CS(=O)c2nc3ccccc3[nH]2)c1C` (stereo not given) was tested. Which Potency did it give?
A: The Potency was “inactive”.

Q: Which Potency does the source give for `CC1(C)NC(=O)N(c2ccc([N+](=O)[O-])c(C(F)(F)F)c2)C1=O` here?
A: Its Potency is “inactive”.

Q: For `Nc1ccc(S(N)(=O)=O)cc1`, which Potency is on record?
A: Its Potency is “inactive”.

Q: `Cc1cc(C2CCCCC2)n(O)c(=O)c1` was tested. Which Potency did it give?
A: Its Potency is 15 µM (active).

Q: `O=C(CCc1ccc(O)cc1)c1c(O)cc(O)cc1O` was tested. Which “activity change, negative = cytotoxicity” value did it give?
A: Its value is -13.6% (inactive).

Q: With `CN(C)CCCC1(c2ccc(F)cc2)OCc2cc(C#N)ccc21` (stereo not given) as the compound, how does the “activity change, negative = cytotoxicity” value read?
A: Its value is -12.5% (inactive).

Q: How did the “activity change, negative = cytotoxicity” value turn out when `Nc1nc(Cl)nc2c1ncn2[C@H]1C[C@H](O)[C@@H](CO)O1` was run?
A: The value was -20.3% (inactive).

Q: Which “activity change, negative = cytotoxicity” value does the source give for `CC(C)c1ccc2c(c1)c(SC(C)(C)C)c(CC(C)(C)C(=O)O)n2Cc1ccc(Cl)cc1` here?
A: The value was -12.2% (inactive).

Q: With `CCN(CC)C(=S)SSC(=S)N(CC)CC` as the compound, how does the Potency read?
A: The Potency was 1.48 µM (active) and 596 nM (active).

Q: With `Cc1c(OCC(F)(F)F)ccnc1CS(=O)c1nc2ccccc2[nH]1` (stereo not given) as the compound, how does the Potency read?
A: The Potency was “inactive”.

Q: For `c1ccc2[nH]c(-c3cscn3)nc2c1`, which Potency is on record?
A: Its Potency is “inactive”.

Q: With `CC(C)[N+]1(C)[C@@H]2CC[C@H]1CC(OC(=O)C(CO)c1ccccc1)C2` (stereo not given in full) as the compound, how does the “activity change, negative = cytotoxicity” value read?
A: The value was 6.9% (inactive).

Q: For `Clc1ccc(C(Cn2ccnc2)OCc2c(Cl)cccc2Cl)c(Cl)c1` (stereo not given), which Potency is on record?
A: Its Potency is “inactive”.

Q: With `O=C(NOCC1CC1)c1ccc(F)c(F)c1Nc1ccc(I)cc1Cl` as the compound, how does the Potency read?
A: Its Potency is “inactive”.

Q: How did the Potency turn out when `O=C(O)c1cccnc1Nc1cccc(C(F)(F)F)c1` was run?
A: Its Potency is “inactive”.

Q: Which “activity change, negative = cytotoxicity” value does the source give for `O=C1NC(=O)C(c2ccccc2[N+](=O)[O-])=C1Nc1ccc(O)c(Cl)c1` here?
A: The value was 6.47% (inactive).

Q: How did the “activity change, negative = cytotoxicity” value turn out when `Oc1ccc2ccccc2c1SSc1c(O)ccc2ccccc12` was run?
A: The value was -17.6% (inactive).

Q: Which Potency does the source give for `N=C(N)c1ccc2cc(OC(=O)c3ccc(N=C(N)N)cc3)ccc2c1` here?
A: Its Potency is “inactive”.

Q: `C[C@]12CCC(=O)C=C1CC[C@@H]1[C@H]2[C@@H](O)C[C@@]2(C)[C@H]1CC[C@]2(O)C(=O)CO` was tested. Which “activity change, negative = cytotoxicity” value did it give?
A: Its value is 1.3% (inactive).

Q: How did the Potency turn out when `Cc1ccc(C(=O)c2cc(O)c(O)c([N+](=O)[O-])c2)cc1` was run?
A: Its Potency is “inactive”.

Q: Which Potency does the source give for `CC(=O)Nc1ccc(O)cc1` here?
A: Its Potency is “inactive”.

Q: How did the Potency turn out when `N=C(N=C(N)N)N1CCOCC1` was run?
A: The Potency was “inactive”.

Q: For `CCN(CCO)CCCC(C)Nc1ccnc2cc(Cl)ccc12` (stereo not given), which Potency is on record?
A: Its Potency is “inactive”.

Q: For `O=C1CCc2ccc(OCCCCN3CCN(c4cccc(Cl)c4Cl)CC3)cc2N1`, which Potency is on record?
A: The Potency was “inactive”.

Q: For `C[C@@H](N)C1CCC(C(=O)Nc2ccncc2)CC1` (stereo not given in full), which “activity change, negative = cytotoxicity” value is on record?
A: Its value is -6.38% (inactive).

Q: How did the “activity change, negative = cytotoxicity” value turn out when `O=C1c2ccccc2-c2n[nH]c3cccc1c23` was run?
A: The value was -19.3% (inactive).

Q: For `Cc1ccc(Nc2nccc(N(C)c3ccc4c(C)n(C)nc4c3)n2)cc1S(N)(=O)=O`, which Potency is on record?
A: The Potency was “inactive”.

Q: `CC(C)[C@H](N)C(=O)OCCOCn1cnc2c(=O)[nH]c(N)nc21` was tested. Which Potency did it give?
A: Its Potency is “inactive”.

Q: How did the Potency turn out when `CN(C)c1ccc(O)c2c1C[C@H]1C[C@H]3[C@H](N(C)C)C(=O)C(C(N)=O)=C(O)[C@@]3(O)C(=O)C1=C2O` was run?
A: The Potency was “inactive”.

Q: How did the “activity change, negative = cytotoxicity” value turn out when `CNC[C@@H](O)[C@@H](O)[C@H](O)[C@H](O)CO` was run?
A: Its value is 0.483% (inactive).

Q: `OC(CN1CCN(c2cccc(Cl)c2)CC1)C(c1ccccc1)c1ccccc1` (stereo not given) was tested. Which “activity change, negative = cytotoxicity” value did it give?
A: The value was -2.75% (inactive).

Q: `C[C@H](Cn1cnc2c(N)ncnc21)OCP(=O)(O)O` was tested. Which “activity change, negative = cytotoxicity” value did it give?
A: Its value is 1.85% (inactive).

Q: With `Nc1ccn([C@@H]2O[C@H](CO)[C@@H](O)C2O)c(=O)n1` (stereo not given in full) as the compound, how does the “activity change, negative = cytotoxicity” value read?
A: The value was -11.2% (inactive).

Q: `CC[C@]1(O)C[C@H]2CN(CCc3c([nH]c4ccccc34)[C@@](C(=O)OC)(c3cc4c(cc3OC)N(C=O)[C@H]3[C@@](O)(C(=O)OC)[C@H](OC(C)=O)[C@]5(CC)C=CCN6CC[C@]43[C@@H]65)C2)C1` was tested. Which Potency did it give?
A: The Potency was 0.0469 µM (active).

Q: For `Cc1cccc(CN2CCN(C(c3ccccc3)c3ccc(Cl)cc3)CC2)c1` (stereo not given), which Potency is on record?
A: Its Potency is “inactive”.

Q: How did the Potency turn out when `Oc1ccc(OCc2ccccc2)cc1` was run?
A: The Potency was “inactive”.
